Measurements taken from PubChem BioAssay.
Activity calls are given as the source filed them.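 The calls were made as follows: active = visually confirmed hit in the image check and inhibition above 20%; inconclusive = visually confirmed hit but inhibition not above 20%; inactive = no visual hit in the image check.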

assay: inhibitors of E-selectin induction by TNFa, primary screen, imaging, HUVEC, immunofluorescence, MLSMR starter and 10KST1 sets (AID 487); conditions: HUVEC TNFalpha-induced E-selectin immunofluorescence imaging, at 2 µM; inhibition: stronger effect = higher value; nuclei count: measured here: cell number, toxicity;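 as to inhibition: signal is fraction of cell area covered by stained E-selectin grains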;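 as to nuclei count: 100% = median nuclei count of all wells on the same plate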

| SMILES | inhibition | nuclei count [%] |
| --- | --- | --- |
| COc1ccc(CNc2ccc(C(=O)O)cc2)cc1 | -61% (inactive) | 107 |
| COc1ccc(-c2cc(O)cc(O)c2)cc1 | -25% (inactive) | 98.8 |
| CCCC(=O)Nc1ccccc1-c1nnn(CC(=O)Nc2ccc(OCC)cc2)n1 | -7.5% (inactive) | 94.3 |
| CCOC(=O)c1c(-c2ccc(C)o2)csc1NC(=O)COC(=O)c1cccs1 | -41.5% (inactive) | 113 |
| O=C(Nc1cccc(Cl)c1)N1CCN(Cc2ccccc2)CC1 | -40% (inactive) | 106 |
| C/C=C/COC(=O)c1[nH]c2c(c1C)C(=O)CC(c1ccco1)C2 (stereo not given) | -141% (inactive) | 97 |
| CC(=O)NC(CCS(C)(=O)=O)C(=O)Nc1cccc(C)c1C (stereo not given) | -6.3% (inactive) | 117 |
| CCOC(=O)c1cn(CC)c2cc(N3CCOCC3)c(F)cc2c1=O | -45.9% (inactive) | 114 |
| CCCCC(=O)NCCc1ccc(S(N)(=O)=O)cc1 | -35% (inactive) | 88.9 |
| CCOc1ccc(-c2c(C#N)c(N)nc3c2c(=O)n(C)c(=O)n3C)cc1OC | -7.5% (inactive) | 103 |
| COc1ccc(NC(=O)c2cc(C)on2)cc1OC | 22.1% (inactive) | 106 |
| COc1ccc(CCNS(=O)(=O)c2ccc3oc(C(=O)O)c(C)c3c2)cc1OC | -32% (inactive) | 114 |
| O=C(Nc1cccnc1)c1ccc2c(c1)C(=O)N(Cc1cccnc1)C2=O | -26.9% (inactive) | 99.7 |
| CCCc1nnc2n1N=C(c1ccc(OC)c(OC)c1)CS2 | 12.3% (inactive) | 99.3 |
| CC(C)(C)NC(=O)CN(C(=O)CS(=O)CC(=O)Nc1ccc(F)cc1)c1ccc(Cl)cc1 (stereo not given) | -9.8% (inactive) | 118 |
